This is a sample that favours compounds with a hit; in the whole collection about 1.7% have one here.
PrP 5UTR inh: inhibition of PrP 5' UTR reporter expression. cell-based PrP 5' UTR mRNA reporter, plate reader. inhibition, % (test concentration not listed). 340,000 compounds, 0.35% hits. AID 488862; in the data active means inhibition above about 52%; further: 0 = median of the neutral control wells
Y pestis TopoI: inhibitors of Yersinia pestis topoisomerase I; Y. pestis Topo-I cleavage product accumulation, plate reader; activity, % at 10 µM; 360,000 compounds, 0.064% hits; AID 504884; in the data active means activity above about 50%, passing the limit was not always enough
PriA SSB inh: inhibitors of Klebsiella pneumoniae PriA binding to SSB C-terminal tail | AlphaScreen SSBct-PriA binding, biotinylated peptide | inhibition, % at 33 µM | 430,000 compounds, 0.6% hits; in the data active means inhibition mostly above about 37%, no sharp cut-off; inactive means mostly below about 20%;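 further: plate controls were negative control peptide for no effect and reference peptide for full effect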
BJeLR viability: BJeLR cell viability loss; inhibition, % (concentration not given with the values); 300,000 compounds, 0.17% hits; BJeLR (HRASV12) viability, CellTiter-Glo ATP luminescence, 48 h; in the data active means inhibition above about 50%
PfHsp40 rescue: rescue of PfHsp40-mediated yeast toxicity | S. cerevisiae expressing PfHsp40, growth rescue, ATP luminescence | growth rescue, % at 12.5 µM | 340,000 compounds, 0.68% hits | AID 504582; in the data active means growth rescue above about 28%, passing the limit was not always enough;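 further: yeast W303a lacking pdr1 and pdr3 grown in galactose medium; growth measured after three days at 30 °C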
PrPC TRFRET: cell surface PrPC inhibition, primary TR-FRET screen; P04156; TR-FRET read-out; inhibition, % at 13.8 µM; 370,000 compounds, 0.43% hits; AID 720596; in the data active means inhibition above about 24%; further: 0% = median of the test wells and 100% = reference compound wells
Active calls of the source: *; i = inactive; . = not tested or not shown; + = active, no number.

SMILES | PrP 5UTR inh | Y pestis TopoI | PriA SSB inh | BJeLR viability | PfHsp40 rescue | PrPC TRFRET
c1ccc(CCSc2nccn2-c2ccccc2)cc1 | -36.8 | 30.9 | 61.7* | -1.1 | 1.1 | 2.2
Cc1cccc(OCc2nnc3sc(-c4csc5c4CCCC5)nn23)c1 | . | . | -11.0 | . | . | .
Cc1ccc(C2CC2C(=O)NNC(=S)Nc2cccc(Cl)c2)cc1 (stereo not drawn) | -20.1 | 0.2 | -3.5 | -0.7 | 78.7* | 13.6
Oc1ccc(CN2CCCCC2)c2cccnc12 | -20.6 | -2.3 | 99.0* | -3.3 | 23.6 | -4.0
CC1CC(C)CN(c2oc(Cc3ccccc3)nc2C#N)C1 (stereo not drawn) | -18.7 | 37.7 | 54.8* | 0.8 | 0.6 | -0.9
O=C(Nc1ccc(Cl)cn1)c1cccc(S(=O)(=O)N2CCCCCC2)c1 | . | 13.5 | . | . | . | -0.2
Cc1ccc(/C=N/c2sc3c(c2C#N)CCC3)s1 | -82.6 | -7.4 | . | 4.0 | 43.0* | 3.4
Cc1ccc(N2C(=O)CSC2=NC(=O)Nc2ccc(Cl)cc2)cc1 | . | . | -10.0 | . | . | .
COc1ccc(S(=O)(=O)C2CN(C(=O)c3ccc(=O)n(C)n3)C2)cc1 | . | . | -23.0 | . | . | .
COc1ccc(OC)c(N)c1 | -7.2 | 42.5 | 74.3* | -1.1 | 0.4 | -3.1
COc1ccc(OCc2ccc(-c3nc(C#N)c(N4CCC(C(N)=O)CC4)o3)o2)cc1 | . | . | 37.0* | . | . | .
CCSc1nsc(NC(=O)Nc2cccc(F)c2)n1 | -34.5 | 0.4 | 5.9 | 15.2 | -1.7 | 40.5*
CCCCC(=O)NC(c1ccc(N(CC)CC)cc1)c1ccc2cccnc2c1O (stereo not drawn) | 37.4 | 4.3 | -3.1 | 48.1 | 128.9* | 6.1
Cc1cccc(N2C(=O)C(Oc3ccc(Cl)cc3Cl)C2C=O)c1C (stereo not drawn) | -17.4 | -1.1 | 4.0 | . | 280.5* | 8.5
Cc1nn(-c2ccccc2)c(Cl)c1C=NNc1ccc(S(=O)(=O)Nc2ccccc2C(=O)O)cc1[N+](=O)[O-] | . | . | 45.2* | . | . | .
Oc1ccc(CN2CCN(c3ccccc3)CC2)c2cccnc12 | -9.5 | -3.0 | 9.0 | -13.9 | 1.9 | .
Cc1ccsc1/C=C/c1ccc2cccc(O)c2n1 | -55.5 | 12.3 | -21.6 | 3.9 | 445.8* | -19.7
O=C(NCCn1ncc2c(=O)n(Cc3ccccc3)cnc21)c1ccc(Cl)cc1Cl | . | . | -22.0 | . | . | .
CC(=O)c1c(C)[nH]c(C(=O)NC2CCSc3c(F)cccc32)c1C (stereo not drawn) | . | . | 88.2* | . | . | .
CCOC(=O)CC1=Nc2cc(C)c(C)cc2N(CC(=O)NCCC2=CCCCC2)C(=O)C1 | . | . | 8.0 | . | . | .
Cn1nc(-c2ccccc2)cc1C(=O)NCCCn1ncccc1=O | . | . | 1.0 | . | . | .
O=C(CSC1=Nc2cccnc2Nc2ccccc21)Nc1ccc(OC(F)(F)F)cc1 | . | . | 25.0 | . | . | .
COc1cc(OC)nc(Nc2nc(C(N)c3ccccc3)cs2)n1 (stereo not drawn) | . | 18.3 | . | . | . | 6.4
O=C(CCCCCN1C(=O)c2cccc3cccc(c23)C1=O)NCc1cccnc1 | . | 0.9 | 7.0 | 80.3* | . | -1.9
O=S1(=O)CCC(n2nc(-c3ccc(Cl)cc3)cc2NS(=O)(=O)c2cnc[nH]2)C1 (stereo not drawn) | . | . | -12.0 | . | . | .
SMILES | PrP 5UTR inh | Y pestis TopoI | PriA SSB inh | BJeLR viability | PfHsp40 rescue | PrPC TRFRET
CC1=NN(C(N)=S)C(=O)C1N=Nc1cccc(Cl)c1C (stereo not drawn) | -52.9 | -18.0 | 15.5 | -1.0 | 104.1* | -6.9
Cc1ccc2oc(C(=O)N(Cc3ccc(N(C)C)cc3)CC3CCCO3)c(C)c2c1 (stereo not drawn) | -13.1 | 21.1 | 15.7 | -2.5 | 13.8 | -1.1
Cc1cc2cccnc2c2ncccc12 | . | . | 163.0* | . | . | .
CCCCN1C(C)=CC(=C2C(=O)c3ccccc3C2=O)C=C1C | 8.7 | 17.2 | 0.9 | 4.9 | 0.3 | -10.6
O=C(CN1C(=O)/C(=C\c2ccccc2Cl)Oc2ccccc21)NCc1cccnc1 | -13.3 | 6.1 | -13.4 | -11.8 | 1.1 | -3.5
C[C@H]1CCc2sc(NC(=O)c3ccc(Cl)cc3Cl)c(C#N)c2C1 | . | . | -6.0 | . | . | .
Cc1cc(C(=O)Nc2nc(-c3ccccn3)cs2)n(C)n1 | . | . | 117.5* | . | . | .
Cc1cc(C(=O)Nc2nc(-c3cc4ccccc4o3)cs2)n(C)n1 | . | . | -3.0 | . | . | .
O=C(NCCc1ccccc1)NCCn1ccnc1-c1ncccn1 | . | . | 96.0* | . | . | .
Cc1ccc(O)c(-c2cc(-c3ccccc3C)[nH]n2)c1 | -44.0 | 1.7 | -2.4 | 3.5 | 321.7* | 4.2
NC(=O)CN1CCN(C(=O)Nc2ccccc2)CC1 | -12.7 | 6.1 | 2.4 | -6.2 | 75.8* | -3.4
CCCCCSc1cc(OC)c(CCN)cc1OC | 0.1 | -5.8 | 16.3 | 7.7 | 0.4 | -6.8
O=C(Nc1sc2c(c1-c1nc3ccccc3s1)CCCC2)c1cc(Cl)ccc1[N+](=O)[O-] | . | . | 0.0 | . | . | .
C[n+]1c2cc(N)ccc2cc2ccc(N)cc21 | -24.9 | -17.7 | 12.7 | . | 228.1* | 4.3
COc1ccc(-c2csc(NC(=O)/C=C/c3ccc([N+](=O)[O-])cc3)n2)cc1OC | . | . | 69.0* | . | . | .
CCOC(=O)c1c(/N=C/N(C)C)sc(/C=N/Nc2ccccc2)c1-c1ccccc1Cl | -10.5 | -19.7 | . | -4.7 | 0.0 | -0.2
CC(=O)Nc1ccc(S(=O)(=O)N2CCCN(S(=O)(=O)c3cnn(C)c3)CC2)cc1 | . | . | -12.0 | . | . | .
c1ccc(Sc2ncnc3ccccc23)cc1 | -29.9 | 1.4 | 3.7 | -6.1 | -0.3 | -2.2
O=[N+]([O-])c1ccc(C(=Nc2cccc3ccccc23)N2CCOCC2)cc1 | -24.7 | 5.2 | 48.5* | -3.5 | 0.3 | 0.7
O=C1c2ccccc2C(O)(c2ccccc2)N1c1ccc([N+](=O)[O-])cc1Cl (stereo not drawn) | -14.5 | -2.4 | -5.5 | . | 204.5* | -4.1
O=[N+]([O-])c1nn(-c2ccc3c(c2)OCCO3)n(O)c1=NC1CCCC1 | -27.6 | 2.4 | -12.2 | 5.8 | -0.4 | -12.8
COc1ccccc1OCC#CCNC(=O)C(C)(C)Oc1ccc(Cl)cc1 | . | . | -18.0 | . | . | .
CCC(Sc1ccc(C)cc1)C(=O)Nc1nnc(-c2cc(OC)ccc2OC)s1 (stereo not drawn) | . | . | -1.0 | . | . | .
COc1cc2c(c(OC)c1)C(c1cccc(OC)c1OC)CC(=O)N2 (stereo not drawn) | -23.2 | 7.2 | 115.4* | 9.8 | 0.3 | 2.6
C[C@H]1CCCN(S(=O)(=O)c2ccc(C(=O)Nc3nnc(Cc4cccs4)o3)cc2)C1 | . | . | 91.0* | . | . | .
SMILES | PrP 5UTR inh | Y pestis TopoI | PriA SSB inh | BJeLR viability | PfHsp40 rescue | PrPC TRFRET
CC(=O)Nc1cccc(C(=O)Nc2nc(-c3ccccn3)cs2)c1 | . | . | 67.4* | . | . | .
Nc1ncc(Br)c2ncccc12 | . | . | 10.0 | . | . | .
O=C(NCC1CCN(C(=O)c2cc3ccccc3o2)CC1)c1cncc(Br)c1 | . | . | -2.0 | . | . | .
CC(C)(C)c1cc[n+](/C(C(=S)Nc2ccccc2F)=C(/[O-])c2ccc3c(c2)OCCO3)cc1 | -24.5 | 8.1 | . | -0.3 | -1.1 | -0.6
O=S(=O)(Nc1c(S(=O)(=O)c2ccccc2)c2nc3ccccc3nc2n1C1CCCCC1)c1ccccc1 | -0.8 | 27.5 | 73.3* | 8.5 | -1.3 | -4.9
CCn1c(-c2cc(-c3ccc(C)cc3)nc3ccccc23)n[nH]c1=S | -1.5 | 10.0 | 11.6 | 0.0 | 38.5* | 7.1
CC(O)(CNC(=O)c1ccc(Br)o1)c1ccc2c(c1)OCO2 (stereo not drawn) | . | . | 9.0 | . | . | .
Cc1nnsc1C(=O)NCCSC1CCOCC1 | . | . | -10.0 | . | . | .
COc1ccc(S(=O)(=O)N2CCOCC2)cc1NC(=O)CCNC(=O)c1ccc(Br)cc1 | -10.8 | 11.0 | -6.9 | 107.9* | -0.7 | -0.1
COc1ccc(C(=O)N2CCC(Oc3cccnn3)CC2)cc1OC | . | . | -3.0 | . | . | .

Screening results as filed in PubChem BioAssay.
